One test has as its target NKX3-2 (Homo sapiens, UniProt P78367 192-278, P234S). As to the kind of experiment: PBM; 200 nM protein, PBS. The note with it: dsDNA, one strand shown.
Chain of NKX3-2 (Homo sapiens, UniProt P78367 192-278, P234S) (P78367 192-278 P234S): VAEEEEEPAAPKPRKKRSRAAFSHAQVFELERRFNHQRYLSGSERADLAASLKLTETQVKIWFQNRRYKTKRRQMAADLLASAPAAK
In the case of AAGTACTT, the binding signal is 12.6 upbm affinity estimate (log intensity, higher = more binding, comparable within an allelic series).
On the same count and under the same terms, for CCCACTTA the value was 13.2 upbm affinity estimate (log intensity, higher = more binding, comparable within an allelic series); for CCACTCAA, 12.6 upbm affinity estimate (log intensity, higher = more binding, comparable within an allelic series).
Consider GGTACTTA, for which the binding signal was 12.8 upbm affinity estimate (log intensity, higher = more binding, comparable within an allelic series).
On the same count and under the same terms, for AAGTGGCT the value was 12.8 upbm affinity estimate (log intensity, higher = more binding, comparable within an allelic series); for AAGCACTT, 12.5 upbm affinity estimate (log intensity, higher = more binding, comparable within an allelic series); for AAGTGGAT, 12.8 upbm affinity estimate (log intensity, higher = more binding, comparable within an allelic series).
Consider AAGTGGAG, for which the binding signal is 12.7 upbm affinity estimate (log intensity, higher = more binding, comparable within an allelic series).
As for AAGTGGTA, the binding signal is 12.8 upbm affinity estimate (log intensity, higher = more binding, comparable within an allelic series).
The same measure, in the same setting: in the case of ACCACTTG it was 12.6 upbm affinity estimate (log intensity, higher = more binding, comparable within an allelic series); in that of CCACTTAG, 13.4 upbm affinity estimate (log intensity, higher = more binding, comparable within an allelic series); in that of GGCACTTA, 13.3 upbm affinity estimate (log intensity, higher = more binding, comparable within an allelic series).
Turning to ACTTAAGT, the binding signal was 12.6 upbm affinity estimate (log intensity, higher = more binding, comparable within an allelic series).
Same read-out and setting: for CCACTTAC the value was 13.2 upbm affinity estimate (log intensity, higher = more binding, comparable within an allelic series).
Same read-out and setting: in the case of CACTTAAC it was 12.9 upbm affinity estimate (log intensity, higher = more binding, comparable within an allelic series).
On the same count and under the same terms, for AAGTACCC the value was 12.8 upbm affinity estimate (log intensity, higher = more binding, comparable within an allelic series); for GCACTTCA, 12.6 upbm affinity estimate (log intensity, higher = more binding, comparable within an allelic series); for AACACTTA, 12.7 upbm affinity estimate (log intensity, higher = more binding, comparable within an allelic series).
Consider CACTTATG, for which the binding signal was 12.8 upbm affinity estimate (log intensity, higher = more binding, comparable within an allelic series).
The same measure, in the same setting: in the case of CACTTAAG it was 13 upbm affinity estimate (log intensity, higher = more binding, comparable within an allelic series).

The target in another test is NKX2-5 (Homo sapiens, UniProt P52952 125-210). In words: PBM; 200 nM protein, PBS. The settings on record: dsDNA, one strand shown.
Chain of NKX2-5 (P52952 125-210): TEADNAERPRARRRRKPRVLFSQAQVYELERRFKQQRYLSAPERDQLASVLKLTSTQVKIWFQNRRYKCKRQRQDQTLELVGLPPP
Consider AAGTACTC, for which the binding signal was 12.6 upbm affinity estimate (log intensity, higher = more binding, comparable within an allelic series).
Still for that read-out and setting: for CACTTGAC the value was 12.9 upbm affinity estimate (log intensity, higher = more binding, comparable within an allelic series); for ATTAAGTG, 12.6 upbm affinity estimate (log intensity, higher = more binding, comparable within an allelic series).
As to AGCACTTA, the binding signal was 12.8 upbm affinity estimate (log intensity, higher = more binding, comparable within an allelic series).
The same measure, in the same setting: for ACACTTAA the value was 12.8 upbm affinity estimate (log intensity, higher = more binding, comparable within an allelic series).
On the same count and under the same terms, for AGTACTTA the value was 12.8 upbm affinity estimate (log intensity, higher = more binding, comparable within an allelic series); for CACTTAAA, 13 upbm affinity estimate (log intensity, higher = more binding, comparable within an allelic series); for CAAGTGGC, 12.4 upbm affinity estimate (log intensity, higher = more binding, comparable within an allelic series).
In the case of GTACTTCA, the binding signal was 12.4 upbm affinity estimate (log intensity, higher = more binding, comparable within an allelic series).
On the same count and under the same terms, for CTCAAGTA the value was 12.6 upbm affinity estimate (log intensity, higher = more binding, comparable within an allelic series); for AGTACTTG, 12.3 upbm affinity estimate (log intensity, higher = more binding, comparable within an allelic series); for ACAAGTGG, 12.8 upbm affinity estimate (log intensity, higher = more binding, comparable within an allelic series).
On to CCACTTAA, for which the binding signal is 13.2 upbm affinity estimate (log intensity, higher = more binding, comparable within an allelic series).
Take ATAAGTGG: the binding signal is 13.1 upbm affinity estimate (log intensity, higher = more binding, comparable within an allelic series).
On the same count and under the same terms, in the case of AACCACTT it was 12.8 upbm affinity estimate (log intensity, higher = more binding, comparable within an allelic series); in that of CCACTTGA, 13.2 upbm affinity estimate (log intensity, higher = more binding, comparable within an allelic series); in that of CACTTATC, 12.8 upbm affinity estimate (log intensity, higher = more binding, comparable within an allelic series).
The same measure, in the same setting: in the case of AAGTACTT it was 13 upbm affinity estimate (log intensity, higher = more binding, comparable within an allelic series).
For the sequence ACACTTGA, the binding signal was 12.9 upbm affinity estimate (log intensity, higher = more binding, comparable within an allelic series).
For the sequence CCCACTTA, the binding signal is 12.9 upbm affinity estimate (log intensity, higher = more binding, comparable within an allelic series).
On the same count and under the same terms, in the case of CCACTCAA it was 12.3 upbm affinity estimate (log intensity, higher = more binding, comparable within an allelic series); in that of GGTACTTA, 12.9 upbm affinity estimate (log intensity, higher = more binding, comparable within an allelic series).
As for AAGTGGCT, the binding signal was 12.4 upbm affinity estimate (log intensity, higher = more binding, comparable within an allelic series).
The same measure, in the same setting: in the case of AAGCACTT it was 12.5 upbm affinity estimate (log intensity, higher = more binding, comparable within an allelic series); in that of AAGTGGAT, 12.5 upbm affinity estimate (log intensity, higher = more binding, comparable within an allelic series); in that of AAGTGGAG, 12.2 upbm affinity estimate (log intensity, higher = more binding, comparable within an allelic series).
On the same count and under the same terms, for AAGTGGTA the value was 12.5 upbm affinity estimate (log intensity, higher = more binding, comparable within an allelic series); for ACCACTTG, 12.6 upbm affinity estimate (log intensity, higher = more binding, comparable within an allelic series).
In the case of CCACTTAG, the binding signal was 13.1 upbm affinity estimate (log intensity, higher = more binding, comparable within an allelic series).
GGCACTTA: the binding signal is 13 upbm affinity estimate (log intensity, higher = more binding, comparable within an allelic series).
Still for that read-out and setting: in the case of ACTTAAGT it was 12.9 upbm affinity estimate (log intensity, higher = more binding, comparable within an allelic series); in that of CCACTTAC, 12.8 upbm affinity estimate (log intensity, higher = more binding, comparable within an allelic series); in that of CACTTAAC, 12.8 upbm affinity estimate (log intensity, higher = more binding, comparable within an allelic series).
In the case of AAGTACCC, the binding signal was 12.2 upbm affinity estimate (log intensity, higher = more binding, comparable within an allelic series).
With TAAGTGTA, the binding signal was 12.4 upbm affinity estimate (log intensity, higher = more binding, comparable within an allelic series).
On the same count and under the same terms, for GCACTTCA the value was 12.4 upbm affinity estimate (log intensity, higher = more binding, comparable within an allelic series); for AACACTTA, 12.6 upbm affinity estimate (log intensity, higher = more binding, comparable within an allelic series); for CACTTATG, 13 upbm affinity estimate (log intensity, higher = more binding, comparable within an allelic series).
Turning to GTACTTGA, the binding signal is 12.8 upbm affinity estimate (log intensity, higher = more binding, comparable within an allelic series).
Same read-out and setting: in the case of CACTTAAG it was 13.1 upbm affinity estimate (log intensity, higher = more binding, comparable within an allelic series).

A further test deals with NKX3-2 (Homo sapiens, UniProt P78367 192-278). In words: PBM; 200 nM protein, PBS. The settings on record: dsDNA, one strand shown.
Chain of NKX3-2 (Homo sapiens, UniProt P78367 192-278) (P78367 192-278): as the sequence (P78367 192-278 P234S) above, with S43P counted along it
For AAGTACTC, the binding signal is 12.8 upbm affinity estimate (log intensity, higher = more binding, comparable within an allelic series).
As for CACTTGAC, the binding signal is 12.2 upbm affinity estimate (log intensity, higher = more binding, comparable within an allelic series).
ATTAAGTG: the binding signal was 12.8 upbm affinity estimate (log intensity, higher = more binding, comparable within an allelic series).
On the same count and under the same terms, in the case of AGCACTTA it was 12.9 upbm affinity estimate (log intensity, higher = more binding, comparable within an allelic series); in that of ACACTTAA, 12.8 upbm affinity estimate (log intensity, higher = more binding, comparable within an allelic series).
The same measure, in the same setting: for AGTACTTA the value was 12.7 upbm affinity estimate (log intensity, higher = more binding, comparable within an allelic series).
As for CACTTAAA, the binding signal was 12.8 upbm affinity estimate (log intensity, higher = more binding, comparable within an allelic series).
Consider CAAGTGGC, for which the binding signal is 12.6 upbm affinity estimate (log intensity, higher = more binding, comparable within an allelic series).
On to ACAAGTGG, for which the binding signal is 12.7 upbm affinity estimate (log intensity, higher = more binding, comparable within an allelic series).
On the same count and under the same terms, in the case of CCACTTAA it was 13.3 upbm affinity estimate (log intensity, higher = more binding, comparable within an allelic series).
ATAAGTGG: the binding signal was 13.1 upbm affinity estimate (log intensity, higher = more binding, comparable within an allelic series).
On the same count and under the same terms, in the case of AACCACTT it was 12.9 upbm affinity estimate (log intensity, higher = more binding, comparable within an allelic series); in that of CCACTTGA, 12.6 upbm affinity estimate (log intensity, higher = more binding, comparable within an allelic series); in that of CACTTATC, 12.8 upbm affinity estimate (log intensity, higher = more binding, comparable within an allelic series).
For AAGTACTT, the binding signal was 12.7 upbm affinity estimate (log intensity, higher = more binding, comparable within an allelic series).
Still for that read-out and setting: in the case of CCCACTTA it was 13.2 upbm affinity estimate (log intensity, higher = more binding, comparable within an allelic series); in that of CCACTCAA, 12.7 upbm affinity estimate (log intensity, higher = more binding, comparable within an allelic series).
Regarding GGTACTTA, the binding signal is 12.8 upbm affinity estimate (log intensity, higher = more binding, comparable within an allelic series).
On the same count and under the same terms, for AAGTGGCT the value was 12.9 upbm affinity estimate (log intensity, higher = more binding, comparable within an allelic series); for AAGCACTT, 12.6 upbm affinity estimate (log intensity, higher = more binding, comparable within an allelic series).
On to AAGTGGAT, for which the binding signal is 12.8 upbm affinity estimate (log intensity, higher = more binding, comparable within an allelic series).
Take AAGTGGAG: the binding signal was 12.8 upbm affinity estimate (log intensity, higher = more binding, comparable within an allelic series).
For AAGTGGTA, the binding signal is 12.9 upbm affinity estimate (log intensity, higher = more binding, comparable within an allelic series).
The same measure, in the same setting: for ACCACTTG the value was 12.7 upbm affinity estimate (log intensity, higher = more binding, comparable within an allelic series); for CCACTTAG, 13.5 upbm affinity estimate (log intensity, higher = more binding, comparable within an allelic series).
The same measure, in the same setting: for GGCACTTA the value was 13.4 upbm affinity estimate (log intensity, higher = more binding, comparable within an allelic series); for ACTTAAGT, 12.7 upbm affinity estimate (log intensity, higher = more binding, comparable within an allelic series); for CCACTTAC, 13.3 upbm affinity estimate (log intensity, higher = more binding, comparable within an allelic series).
The same measure, in the same setting: in the case of CACTTAAC it was 12.9 upbm affinity estimate (log intensity, higher = more binding, comparable within an allelic series).
With AAGTACCC, the binding signal is 12.8 upbm affinity estimate (log intensity, higher = more binding, comparable within an allelic series).
Same read-out and setting: in the case of GCACTTCA it was 12.6 upbm affinity estimate (log intensity, higher = more binding, comparable within an allelic series); in that of AACACTTA, 12.7 upbm affinity estimate (log intensity, higher = more binding, comparable within an allelic series); in that of CACTTATG, 12.9 upbm affinity estimate (log intensity, higher = more binding, comparable within an allelic series).
The same measure, in the same setting: for CACTTAAG the value was 13.1 upbm affinity estimate (log intensity, higher = more binding, comparable within an allelic series).
